According to PubChem BioAssay (Tox21):
Where “and” joins values, the source holds several entries; their conditions need not be identical. Identical values can stand only once. The source holds several records for some structures; these can differ, active in one and inactive in another. Calls of active or inactive are those of the source. Unless noted, the call rests on the fitted dose curve; in most records, active means well fitted curve in the direction sought with a large enough effect in the repeat runs; inconclusive means weak or mixed curves; inactive means no such curve, though single readings can be large; an effect the other way counts as inactive or inconclusive.

How the values were obtained:
[1] = qHTS assay to identify small molecule antagonists of the thyroid receptor (TR) signaling pathway - cell viability counter screen (AID 743064); further: nearly all actives have a fitted effect of over 50% in size; further: potency means the concentration at half of the fitted maximal effect
Method in brief: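 GH3.TRE-Luc cells, 4 h pre-plating; cpd + T3 1 nM final; 37 °C 23.5 h; CellTiter-Fluor 30 min; fluorescence read.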

[2] = qHTS assay to identify small molecule antagonists of the thyroid receptor (TR) signaling pathway (AID 743065); further: nearly all actives have a fitted effect of over 55% in size; further: potency means the concentration at half of the fitted maximal effect
Method in brief: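 GH3.TRE-Luc rat pituitary cells carrying two TR response elements driving luciferase were plated for 4 h, given compound plus 1 nM T3 (final), and incubated 23.5 h at 37 C. ONE-Glo luminescence measured reporter inhibition; CellTiter-Fluor fluorescence tracked cytotoxicity.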

[3] = tested on: thyroid hormone receptor (rat, GH3 cells); assay: qHTS assay to identify small molecule agonists of the thyroid receptor (TR) signaling pathway (AID 743066; calls by dose curve; further: on the % scale 0 is the no-effect control and ±100 the full control effect)
[4] = target: Estrogen receptor (Homo sapiens) (UniProt P03372); assay: qHTS assay to identify small molecule antagonists of the estrogen receptor alpha (ER-alpha) signaling pathway (AID 743069; active means well fitted curve in the direction sought with a large enough effect in the signal ratio in the repeat runs, not every such curve was filed as active; inconclusive means weak or mixed curves, or effect the other way; inactive means no such curve, though single readings can be large or run the other way; the % refers to the signal ratio; further: potency means the concentration at half of the fitted maximal effect)
Sequence of Estrogen receptor (Homo sapiens) (P03372 whole entry, looked up): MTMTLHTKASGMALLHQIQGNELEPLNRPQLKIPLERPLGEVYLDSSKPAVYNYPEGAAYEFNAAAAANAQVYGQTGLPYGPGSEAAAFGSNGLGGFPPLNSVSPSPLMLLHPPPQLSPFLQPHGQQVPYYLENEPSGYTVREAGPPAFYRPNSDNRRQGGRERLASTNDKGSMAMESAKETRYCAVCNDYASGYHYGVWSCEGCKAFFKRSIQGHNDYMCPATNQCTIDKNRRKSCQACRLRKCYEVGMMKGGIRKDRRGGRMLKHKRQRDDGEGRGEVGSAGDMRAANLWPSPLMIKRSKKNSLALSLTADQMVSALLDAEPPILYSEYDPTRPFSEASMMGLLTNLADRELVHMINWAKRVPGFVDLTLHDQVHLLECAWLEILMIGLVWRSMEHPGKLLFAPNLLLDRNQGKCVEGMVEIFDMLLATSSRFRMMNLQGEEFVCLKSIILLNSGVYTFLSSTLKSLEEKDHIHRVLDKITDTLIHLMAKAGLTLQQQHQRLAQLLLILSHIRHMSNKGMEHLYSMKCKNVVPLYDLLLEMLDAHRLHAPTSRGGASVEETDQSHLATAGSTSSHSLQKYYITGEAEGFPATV
Method in brief: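 A 17beta-estradiol challenge was applied right after compound transfer to ER-alpha-UAS-bla HEK293 cells previously kept in charcoal-stripped serum. Plates stood 18 hr at 37C and 5% CO2; fluorescence was read following 2 hr FRET substrate loading at room temperature.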

[5] = qHTS assay to identify small molecule antagonists of the estrogen receptor alpha (ER-alpha) signaling pathway - cell viability counter screen (AID 743074; calls by dose curve;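 further: HEK293 cells carrying ER-alpha-UAS-bla reporter stimulated with 17beta-estradiol; nearly all actives have a fitted effect of over 45% in size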; further: potency means the concentration at half of the fitted maximal effect)
[6] = target: Estrogen receptor (Homo sapiens) (UniProt P03372); assay: qHTS assay to identify small molecule agonists of the estrogen receptor alpha (ER-alpha) signaling pathway (AID 743075; calls by dose curve;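 further: HEK293 GripTite cells with ER-alpha and UAS-driven beta-lactamase reporter; on the % scale 0 is the no-effect control and ±100 the full control effect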); details: HEK293 ER-alpha-UAS-bla, beta-lactamase FRET ratio, 18 h; activation: at 70.1 µM (top of the series)
[7] = target: Estrogen receptor (Homo sapiens) (UniProt P03372); assay: qHTS assay to identify small molecule agonists of the estrogen receptor alpha (ER-alpha) signaling pathway using the BG1 cell line (AID 743079); details: BG1Luc4E2 cells, ERE-luciferase agonist, 22 h; further: on the % scale 0 is the no-effect control and ±100 the full control effect; nearly all actives have a fitted effect of over 20% in size
[8] = qHTS assay to identify small molecule antagonists of the estrogen receptor alpha (ER-alpha) signaling pathway using the BG1 cell line - cell viability counter screen (AID 743081);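 further: compound given together with 17beta-estradiol as the ER stimulus; nearly all actives have a fitted effect of over 45% in size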; further: potency means the concentration at half of the fitted maximal effect
[9] = target: Aryl hydrocarbon receptor (Homo sapiens) (UniProt P35869); assay: qHTS assay to identify small molecule that activate the aryl hydrocarbon receptor (AhR) signaling pathway (AID 743085); further: nearly all actives have a fitted effect of over 15% in size; further: potency means the concentration at half of the fitted maximal effect
Sequence of Aryl hydrocarbon receptor (Homo sapiens) (P35869 whole entry, looked up): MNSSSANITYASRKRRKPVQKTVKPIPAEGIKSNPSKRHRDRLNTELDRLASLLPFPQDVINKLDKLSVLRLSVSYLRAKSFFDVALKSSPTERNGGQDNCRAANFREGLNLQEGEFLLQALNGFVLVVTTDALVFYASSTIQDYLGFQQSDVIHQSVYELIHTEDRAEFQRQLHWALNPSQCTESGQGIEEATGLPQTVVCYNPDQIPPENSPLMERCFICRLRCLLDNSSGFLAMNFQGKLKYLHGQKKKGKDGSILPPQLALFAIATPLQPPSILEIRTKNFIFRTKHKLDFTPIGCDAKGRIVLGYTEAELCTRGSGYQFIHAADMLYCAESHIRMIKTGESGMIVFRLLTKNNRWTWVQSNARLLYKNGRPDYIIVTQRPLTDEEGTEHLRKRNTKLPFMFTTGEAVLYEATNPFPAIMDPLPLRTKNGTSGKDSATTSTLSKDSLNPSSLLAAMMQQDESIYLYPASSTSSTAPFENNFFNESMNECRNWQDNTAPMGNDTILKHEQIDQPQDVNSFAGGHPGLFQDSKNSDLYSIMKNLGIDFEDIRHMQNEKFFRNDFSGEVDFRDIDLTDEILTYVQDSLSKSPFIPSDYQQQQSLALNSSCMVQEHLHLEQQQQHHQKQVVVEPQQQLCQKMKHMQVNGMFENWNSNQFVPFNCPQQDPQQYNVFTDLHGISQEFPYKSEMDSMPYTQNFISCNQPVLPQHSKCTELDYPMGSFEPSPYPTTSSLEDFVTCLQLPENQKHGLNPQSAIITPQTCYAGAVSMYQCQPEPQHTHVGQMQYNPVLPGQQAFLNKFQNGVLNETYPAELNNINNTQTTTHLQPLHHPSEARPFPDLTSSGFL
Method in brief: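 Luminescence read-out: ONE-Glo reagent, 30 min at room temperature, in HG2L7.5c1 HepG2 reporter cells treated 24 h at 37C. Viability was measured beforehand by CellTiter-Fluor fluorescence after 30 min at 37C.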

[10] = qHTS assay to identify small molecule that activate the aryl hydrocarbon receptor (AhR) signaling pathway - cell viability counter screen (AID 743086); further: nearly all actives have a fitted effect of over 45% in size; further: potency means the concentration at half of the fitted maximal effect
Method in brief: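 HepG2-AhR-luc (HG2L7.5c1) cells, 4000/well, were preincubated 5 h at 37C, exposed to compound in qHTS format for 24 hr at 37C, then given CellTiter-Fluor for 30 min; viability was read as fluorescence in the reporter wells.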

[11] = qHTS assay to identify small molecule antagonists of the peroxisome proliferator-activated receptor gamma (PPARg) signaling pathway - cell viability counter screen (AID 743194); further: nearly all actives have a fitted effect of over 55% in size; further: potency means the concentration at half of the fitted maximal effect
Method in brief: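 PPARg-UAS-bla HEK293H cells were plated, rested 5 h at 37 C, then treated with compounds plus rosiglitazone (50 nM final) for 17 h at 37 C; viability was then read by CellTiter-Glo luminescence after 30 min at room temperature.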

[12] = qHTS assay for small molecule agonists of the antioxidant response element (ARE) signaling pathway - cell viability counter screen (AID 743203; calls by dose curve; further: nearly all actives have a fitted effect of over 55% in size; further: potency means the concentration at half of the fitted maximal effect)
Method in brief: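 Cytotoxicity was tested in parallel with the ARE reporter screen. ARE-bla HepG2 cells were exposed to compounds for 16 hrs, and viability was taken from CellTiter-Glo luminescence.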

[13] = target: Aromatase (Homo sapiens) (UniProt P11511); assay: qHTS assay to identify aromatase inhibitors (AID 743083); further: nearly all actives have a fitted effect of over 55% in size; further: potency means the concentration at half of the fitted maximal effect
Sequence of Aromatase (Homo sapiens) (P11511 whole entry, looked up): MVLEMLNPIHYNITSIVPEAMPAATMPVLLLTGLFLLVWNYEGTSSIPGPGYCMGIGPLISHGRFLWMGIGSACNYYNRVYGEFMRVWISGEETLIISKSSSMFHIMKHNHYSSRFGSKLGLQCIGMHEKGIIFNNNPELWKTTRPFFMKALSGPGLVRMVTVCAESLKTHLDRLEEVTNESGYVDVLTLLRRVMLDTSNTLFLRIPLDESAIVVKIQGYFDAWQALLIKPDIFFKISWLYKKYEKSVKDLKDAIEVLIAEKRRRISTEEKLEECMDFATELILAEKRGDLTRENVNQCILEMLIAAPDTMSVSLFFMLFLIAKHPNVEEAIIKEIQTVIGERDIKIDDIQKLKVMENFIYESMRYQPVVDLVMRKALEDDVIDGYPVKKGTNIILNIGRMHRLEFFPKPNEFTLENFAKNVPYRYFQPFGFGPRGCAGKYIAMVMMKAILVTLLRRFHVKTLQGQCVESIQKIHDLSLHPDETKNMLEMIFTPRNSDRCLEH

[14] = qHTS assay to identify aromatase inhibitors - cell viability counter screen (AID 743084); further: potency means the concentration at half of the fitted maximal effect
[15] = qHTS assay to identify small molecule antagonists of the estrogen receptor alpha (ER-alpha) signaling pathway using the BG1 cell line (AID 743080; calls by dose curve;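 further: BG1 cells stimulated with 17beta-estradiol alongside compound; nearly all actives have a fitted effect of over 25% in size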; further: potency means the concentration at half of the fitted maximal effect)
Method in brief: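 BG1-Luc-4E2 cells (endogenous full-length ER-alpha, stable 4×ERE-luciferase) were starved 5 days in phenol-red-free medium with 10% charcoal-stripped FBS, plated 24 h, then given compound plus 17beta-estradiol for 21.5 h at 37 C; ONE-Glo luminescence read after 30 min.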

[16] = target: Peroxisome proliferator-activated receptor gamma (Homo sapiens) (UniProt P37231); assay: qHTS assay to identify small molecule antagonists of the peroxisome proliferator-activated receptor gamma (PPARg) signaling pathway (AID 743191; calls by dose curve; further: on the % scale 0 is the no-effect control and ±100 the full control effect; nearly all actives have a fitted effect of over 30% in size)
Sequence of Peroxisome proliferator-activated receptor gamma (Homo sapiens) (P37231 whole entry, looked up): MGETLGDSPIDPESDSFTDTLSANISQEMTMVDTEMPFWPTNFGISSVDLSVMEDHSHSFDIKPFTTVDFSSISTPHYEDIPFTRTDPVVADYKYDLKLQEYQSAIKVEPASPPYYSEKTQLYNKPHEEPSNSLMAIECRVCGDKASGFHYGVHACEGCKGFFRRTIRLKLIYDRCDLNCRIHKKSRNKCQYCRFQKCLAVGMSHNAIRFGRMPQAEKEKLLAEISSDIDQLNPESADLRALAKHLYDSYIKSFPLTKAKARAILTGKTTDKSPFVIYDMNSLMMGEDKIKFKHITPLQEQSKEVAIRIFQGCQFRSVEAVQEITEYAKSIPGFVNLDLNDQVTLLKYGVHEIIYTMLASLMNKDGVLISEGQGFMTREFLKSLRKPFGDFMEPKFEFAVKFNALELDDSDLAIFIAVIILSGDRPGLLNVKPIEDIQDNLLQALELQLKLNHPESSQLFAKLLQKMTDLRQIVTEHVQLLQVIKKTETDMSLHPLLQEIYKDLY
Method in brief: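 GeneBLAzer PPARg UAS-bla HEK293H cells carrying a UAS-driven beta-lactamase reporter were plated at 3000 cells/well, preincubated 5 h at 37C, then given compound for 17 h at 37C; LiveBLAzer B/G FRET substrate was read after 1 h at room temperature.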

[17] = qHTS assay for small molecule activators of the heat shock response signaling pathway - cell viability counter screen (AID 743209); further: nearly all actives have a fitted effect of over 50% in size; further: potency means the concentration at half of the fitted maximal effect
Method in brief: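 Cytotoxicity counter screen run in parallel with the HSE beta-lactamase reporter, using the same wells. HeLa HSE-bla cells received compound for 5 h at 37 C; ATP-based CellTiter-Glo luminescence was measured after 30 min at room temperature.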

[18] = target: Peroxisome proliferator-activated receptor gamma (Homo sapiens) (UniProt P37231); assay: qHTS assay to identify small molecule agonists of the peroxisome proliferator-activated receptor gamma (PPARg) signaling pathway (AID 743094; active means well fitted activation curve with a large enough effect in the signal ratio in the repeat runs, not every such curve was filed as active; inconclusive means weak or mixed curves, or effect the other way; inactive means no such curve, though single readings can be large or run the other way; the % refers to the signal ratio; further: on the % scale 0 is the no-effect control and ±100 the full control effect)
Method in brief: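 Cells from the PPARg UAS-bla HEK293H line are plated and incubated 5 h at 37C. Compounds in DMSO are pinned in and left 17 h at 37C. LiveBLAzer B/G substrate is then added for 1 h at room temperature before fluorescence is measured.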

[19] = qHTS assay for small molecule activators of the heat shock response signaling pathway (AID 743210; active means well fitted activation curve with a large enough effect in the signal ratio in the repeat runs, with a control signal flat, not every such curve was filed as active; inconclusive means weak or mixed curves; the % refers to the signal ratio; further: on the % scale 0 is the no-effect control and ±100 the full control effect)
Method in brief: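 Heat shock element–beta-lactamase HeLa reporter cells; qHTS with compounds for 5 h at 37 C; detection by FRET substrate fluorescence after 2.5 h at RT.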

[20] = qHTS assay for small molecule agonists of the antioxidant response element (ARE) signaling pathway (AID 743202; active means well fitted activation curve with a large enough effect in the signal ratio in the repeat runs, not every such curve was filed as active; inconclusive means weak or mixed curves, or effect the other way; inactive means no such curve, though single readings can be large or run the other way; the % refers to the signal ratio; further: potency means the concentration at half of the fitted maximal effect)
Method in brief: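 Following a 16 h, 37 C exposure of reporter HepG2 cells (ARE-driven beta-lactamase, 2,000 cells/well) to compounds, FRET substrate was applied for 2 h at room temperature and fluorescence intensity recorded.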

O=c1cccccc1O
active: Potency [1] 19.7 µM | Potency [2] 17.6 µM
inactive: Potency [3] | Potency [4] | Potency [5] | Potency [6] | activation ([7]; at 95 µM (top of the series)) -8.54% | Potency [8] | Potency [9] | Potency [10] | Potency [11] | Potency [12]

Clc1ccccc1C(c1ccccc1)(c1ccccc1)n1ccnc1
inactive: Potency [3] | Potency [6] | activation ([7]; at 32.5 µM (top of the series)) -14.7% | Potency [8] | Potency [14]
active: Potency [1] 8.04 µM and 21.7 µM | Potency [2] 3.59 µM and 3.86 µM | Potency [4] 6.44 µM [inconclusive] and 15.5 µM [inconclusive] | Potency [13] 4.52 µM and 6.86 µM | Potency [11] 24.5 µM
inactive and 54.9 µM (active): Potency [5]
inactive and 54.5 µM (active): Potency [10]

CCCCCCCCCCCCCCCC(=O)OC[C@H](O)[C@H]1OC(=O)C(O)=C1O
active: Potency [17] 49 µM
inactive: Potency [1] | Potency [2] | Potency [3] | Potency [4] | Potency [5] | Potency [6] | activation ([7]; at 70.3 µM (top of the series)) 0.436% and 6.85% | Potency [15] | Potency [8] | Potency [13] | Potency [14] | Potency [9] | Potency [10] | Potency [16] | Potency [12]

CCCCCCCC/C=C\CCCCCCCCOCCO
active: Potency [1] 25.1 µM | Potency [2] 11.2 µM | Potency [4] 9 µM [inconclusive] | Potency [5] 56.8 µM | Potency [15] 10 µM | Potency [8] 39.8 µM | Potency [13] 35.5 µM | Potency [14] 79.4 µM | Potency [11] 56.8 µM | Potency [12] 63.1 µM | Potency [17] 28.4 µM
inactive: Potency [3]

O=[N+]([O-])c1ccccc1Nc1ccccc1
inactive: Potency [1] | Potency [2] | Potency [3] | Potency [4] | Potency [5] | Potency [6] | activation ([7]; at 70.3 µM (top of the series)) 4.1% | Potency [15] | Potency [8] | Potency [14] | Potency [9] | Potency [10] | Potency [18] | Potency [16] | Potency [11] | Potency [12] | Potency [17] | Potency [19]

COC(=O)C1=C(C)NC(C)=C(C(=O)OCC(C)C)C1c1ccccc1[N+](=O)[O-] (configuration not stated)
inactive: Potency [3] | Potency [5] | Potency [6] | Potency [8] | Potency [10] | Potency [11] | Potency [17]
active: Potency [1] 33.5 µM and 68.6 µM | Potency [2] 29.8 µM and 54.5 µM | Potency [4] 54.9 µM [inconclusive] | Potency [13] 33.5 µM and 61.1 µM | Potency [14] 33.5 µM and 61.1 µM | Potency [9] 9.44 µM | Potency [20] 23.7 µM

CC(=O)SC[C@@H](Cc1ccccc1)C(=O)NCC(=O)OCc1ccccc1
inactive: Potency [1] | Potency [2] | Potency [3] | Potency [4] | Potency [5] | Potency [6] | activation ([7]; at 32.5 µM (top of the series)) 3.92% | Potency [15] | Potency [13] | Potency [14] | Potency [9] | Potency [10] | Potency [18] | Potency [16] | Potency [11] | Potency [12] | Potency [17] | Potency [19]

O=C(NO)C1(NS(=O)(=O)c2ccc(Oc3ccc(F)cc3)cc2)CCOCC1
inactive: Potency [1] | Potency [2] | Potency [3] | Potency [4] | Potency [5] | Potency [6] | Potency [8] | Potency [13] | Potency [14] | Potency [9] | Potency [10] | Potency [18] | Potency [16] | Potency [11] | Potency [17] | Potency [19]

CC(C)(C)C(=O)OCOC(=O)[C@@H]1N2C(=O)[C@@H](NC(=O)[C@H](N)c3ccccc3)[C@H]2SC1(C)C
inactive: Potency [1] | Potency [2] | Potency [3] | Potency [4] | Potency [5] | Potency [6] | activation ([7]; at 32.5 µM (top of the series)) 0.598% | Potency [15] | Potency [8] | Potency [13] | Potency [14] | Potency [10] | Potency [11] | Potency [17]

CCCCC(CC)COP(=O)(O)OCC(CC)CCCC (configuration not stated)
active: Potency [1] 27.4 µM | Potency [2] 61.3 µM | Potency [4] 4.36 µM [inconclusive] | Potency [5] 39 µM | Potency [17] 49.1 µM and 43.6 µM
inactive: Potency [3] | Potency [6] | Potency [15] | Potency [8] | Potency [13] | Potency [14] | Potency [9] | Potency [10] | Potency [11]

CNC(=O)c1ccccc1
inactive: Potency [1] | Potency [2] | Potency [3] | Potency [4] | Potency [5] | Potency [6] | activation ([7]; at 70.3 µM (top of the series)) -14.7% | Potency [15] | Potency [8] | Potency [13] | Potency [14] | Potency [9] | Potency [10] | Potency [18] | Potency [11] | Potency [12] | Potency [17] | Potency [19]

CC(=O)OCC(C)OC(C)=O (configuration not stated)
inactive: Potency [1] | Potency [2] | Potency [3] | Potency [4] | Potency [5] | Potency [6] | activation ([7]; at 70.3 µM (top of the series)) 5.73% | Potency [15] | Potency [8] | Potency [13] | Potency [14] | Potency [9] | Potency [10] | Potency [18] | Potency [16] | Potency [11] | Potency [17]

CCCCN1CCCC[C@H]1C(=O)Nc1c(C)cccc1C
inactive: Potency [1] | Potency [2] | Potency [3] | Potency [4] | Potency [5] | Potency [6] | activation ([7]; at 70.3 µM (top of the series)) -9.26% | Potency [15] | Potency [8] | Potency [13] | Potency [14] | Potency [9] | Potency [10] | Potency [18] | Potency [11] | Potency [12] | Potency [17] | Potency [19]

CC(=O)N1CCN(c2ccc(OC[C@H]3CO[C@](Cn4ccnc4)(c4ccc(Cl)cc4Cl)O3)cc2)CC1
active: Potency [2] 26.6 µM and 15.4 µM | Potency [15] 13.3 µM | Potency [9] 6.68 µM | Potency [11] 43.6 µM
inactive: Potency [3] | Potency [4] | Potency [6] | Potency [8] | Potency [13]
inactive and 21.7 µM (active): Potency [1]
inactive and 43.6 µM (active): Potency [5]
inactive and 61.1 µM (active): Potency [14]
inactive and 27.3 µM (active): Potency [10]
